SARS PLP yeast: SARS-CoV PLP inhibition in yeast; S. cerevisiae expressing SARS-CoV PLpro, growth rescue; Potency, µM (series often up to 32.9 µM), actives largely listed as activators; 330,000 tested, 0.19% active; AID 485353; calls by dose curve; further: nearly all actives have a fitted effect of over 55% in size
Pf growth 96h: P. falciparum growth inhibition at 96 hours; P. falciparum luciferase reporter growth, 96 h; Potency, µM (titrated, usually from 28.7 µM), usual class: inhibitors; 320,000 tested, 6.9% active; AID 504834
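Luminescence readout: decreased luciferase signal marks inhibited growth of reporter-expressing P. falciparum in infected red cells (2% hematocrit, 0.05% parasitemia final), exposed to compound two generations (96 h, 37 C, 5% CO2).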
Pf growth 48h: inhibits P. falciparum growth in the first generation, 48 h; Potency, µM (series often up to 28.7 µM), most hits filed as inhibitors; 310,000 tested, 5.9% active; P. falciparum luciferase growth in erythrocytes, 48 h
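Parasite viability was followed by luminescence of a genomically integrated firefly luciferase. Cultures held 0.1% parasitemia at 2% hematocrit (final), incubated under 5% CO2 at 37 C.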
Sm TGR block: blocks Schistosoma mansoni thioredoxin glutathione reductase; purified TGR, DTNB reduction, TNB absorbance 405 nm; Potency, µM (doses to about 114 µM), actives largely listed as inhibitors; 360,000 tested, 3% active; AID 485364; Q962Y6; further: nearly all actives have a fitted effect of over 60% in size
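Kinetic colorimetric format: TGR-catalysed, NADPH-driven DTNB reduction monitored via TNB absorbance. Enzyme dispensed at 20 nM; compound exposure 15 min at room temperature before reaction start.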
Large screens that a line does not name were inactive. This is a sample that favours compounds with a hit; in the whole collection about 12% have one here. Unless noted, the call rests on the fitted dose curve; in most records, active means well fitted curve in the direction sought with a large enough effect; inconclusive means small, poorly fitted or top-dose-only effect, or another doubt; inactive means no such curve, though single readings can be large; an effect the other way counts as inactive or inconclusive.

CCN(CC)S(=O)(=O)c1ccc(N/N=C/c2ccccc2OCC(=O)O)c([N+](=O)[O-])c1	Pf growth 96h 1.7µM, Pf growth 48h 10µM
O=C1CS/C(=N/N=C/c2ccncc2)N1	Pf growth 96h 14.7µM, Pf growth 48h inconclusive
COc1ccc(CNC(=O)CN2C(=O)NC3(CCCc4sccc43)C2=O)cc1OC (stereo unspecified)	Pf growth 96h 4.1µM, Pf growth 48h inconclusive
CN(C)c1ccc(/C=C/c2cc[n+](C)cc2)cc1	Pf growth 96h inconclusive (no result: Pf growth 48h)
Cc1cc2c(c(=O)o1)C1(C(=O)N(C)c3ccccc31)C(C#N)=C(N)O2 (stereo unspecified)	Pf growth 96h inconclusive
Cc1ccc(C(C(=O)NC(C)(C)C)N(Cc2ccco2)C(=O)Cn2nnc(-c3cccs3)n2)cc1 (stereo unspecified)	Pf growth 48h 9.28µM
Cc1ccc(OCC(=O)NNC(=O)CCc2ccccc2)c(Br)c1	none
CC(/C=C/c1ccco1)=N\NC(=O)C(O)c1ccccc1 (stereo unspecified)	Sm TGR block inconclusive
CCCCN(CC)Cc1c(O)ccc2c(-c3ccccc3)cc(=O)oc12	Pf growth 96h inconclusive, Pf growth 48h inconclusive, Sm TGR block 50.1µM
N#CC1(NC(=O)COC(=O)/C=C/c2ccc3ccccc3n2)CCCCC1	Pf growth 96h inconclusive
COc1cccc(N2C(=O)CSC23C(=O)N(CC(=O)NCc2ccc(C)cc2)c2ccccc23)c1 (stereo unspecified)	none (no result: SARS PLP yeast, Pf growth 96h, Pf growth 48h)
Cc1cc(C(=O)CSc2nnc(-c3ccncc3)n2-c2ccccc2)c(C)n1C	Pf growth 96h 16.5µM, Pf growth 48h 14.7µM
Cc1cccc(N2CCN(C(=O)c3ccccc3SCC(=O)N3CCCC3)CC2)c1C	Pf growth 96h inconclusive, Pf growth 48h inconclusive
CC1(C)Cc2c(sc(NC(=O)COc3ccccc3)c2C#N)C(C)(C)N1	none
CCOC(=O)N/N=C/c1c(C)c(C(=O)c2ccc(F)cc2)n2ccccc12	Pf growth 48h inconclusive
O=c1c2c3nc4ccccc4nc3n(-c3ccc4c(c3)OCCO4)c2ncn1C1CCCC1	Pf growth 48h 8.28µM (no result: Pf growth 96h)
CN(C(=O)c1ccc(OC2CCN(CCc3ccccc3)CC2)cc1)C1CCOCC1	Pf growth 96h 9.3µM
COc1ccc(OC)c(C2=NOC(C(=O)Nc3cccnc3)C2)c1 (stereo unspecified)	Pf growth 96h 11.7µM
O=C(OCc1nnc(-c2ccccc2)o1)c1ccc(Cl)cc1	none (no result: Sm TGR block)
CCC1(c2ccc(F)cc2)NC(=O)N(CC(=O)N2CC(=O)Nc3ccccc32)C1=O (stereo unspecified)	Pf growth 48h inconclusive
CC1CCCN(C(=O)c2ccc(NC(=O)CC3SC(N4CCCC4)=NC3=O)cc2)C1 (stereo unspecified)	Pf growth 96h inconclusive, Pf growth 48h inconclusive
CC(=O)N1CCc2nc3sc(C(=O)c4ccc(F)cc4)c(N)c3c(C(F)(F)F)c2C1	none (no result: SARS PLP yeast, Pf growth 96h, Pf growth 48h)
Cc1cccc(-n2nnnc2S(C)(=O)=O)c1	Sm TGR block 2.5µM (no result: SARS PLP yeast, Pf growth 96h, Pf growth 48h)
CC(C)Cn1c(CCC(N)=O)nnc1SC(C)C(=O)Nc1ccc2c(c1)OCO2 (stereo unspecified)	none
COCCCNC(=O)C1CCN(C(=O)c2cc3sccc3n2Cc2ccc(F)cc2)CC1	Pf growth 96h inconclusive (no result: Pf growth 48h)
O=C(CC1Sc2ncnn2C1=O)Nc1ccccc1 (stereo unspecified)	Sm TGR block 0.5µM (no result: Pf growth 48h)
CN(CC(=O)Nc1ncn[nH]1)S(=O)(=O)c1ccc(Br)cc1	none
CCOc1ccc(CN(C)C(=O)CN2C(=O)NC3(CCCc4ccccc43)C2=O)cc1 (stereo unspecified)	Pf growth 96h 1.2µM, Pf growth 48h inconclusive
CCOC(=O)c1sc2ncnc(N3CCN(C)CC3)c2c1C	none (no result: Sm TGR block)
CCOc1ccc2nc(Cl)c(C3CC(c4ccc(C)cc4)=NN3C(=O)CCC(=O)O)cc2c1 (stereo unspecified)	none (no result: SARS PLP yeast, Pf growth 96h, Pf growth 48h)
Cc1ccc(CSCc2nc3ccccc3[nH]2)cc1	Pf growth 96h inconclusive
C=CCOc1ccc(C2C3=C(CCCC3=O)N(CC(=O)O)C3=C2C(=O)CCC3)cc1OCC	Sm TGR block 44.7µM
O=C(O)c1ccc2c(c1)C(=O)N(c1ccc([N+](=O)[O-])cn1)C2=O	none
CCOC(=S)SSC(=S)OCC	none (no result: SARS PLP yeast, Sm TGR block)
CCOc1cc(C(=O)Nc2ccc(NC(C)=O)cc2)ccc1OCC(=O)N1CCCCC1	Pf growth 96h 12µM
COc1ccc(C2OC(=O)CC2C(=O)NCc2ccc(C)cc2)cc1OC (stereo unspecified)	Pf growth 96h 9.28µM
COc1ccc(CCNC(=O)CSc2nc3ccccc3nc2Cc2ccc(Cl)cc2)cc1OC	none (no result: SARS PLP yeast, Pf growth 96h, Pf growth 48h)
O=C(Nc1cccc(S(=O)(=O)N2CCCCC2)c1)C1CC1	none
O=C(Oc1cccc2cccnc12)c1ccco1	Pf growth 96h 1.3µM, Pf growth 48h inconclusive
Cc1ccc(/C=C/C(=O)c2ccccc(=O)c2O)c(C)c1	SARS PLP yeast inconclusive, Pf growth 96h 9.3µM, Pf growth 48h inconclusive, Sm TGR block 14µM
O=c1c(-c2ccco2)[n+]([O-])c2ccccc2n1OCc1ccccn1	Sm TGR block 17.8µM
CC(C)(C)NC(=O)C(c1cccs1)N(C(=O)c1csnn1)c1cccc(F)c1 (stereo unspecified)	none (no result: Sm TGR block)
O=C(OCC(=O)N1CCN(c2ccccc2)CC1)c1ccc(Cl)nc1	none
COc1ccc(N2C(=O)CCC(C(=O)O)C2c2ccc(F)cc2)cc1 (stereo unspecified)	Pf growth 96h 2.6µM
O=C(CSc1nnc(COc2ccccc2)n1Cc1ccco1)c1ccc(F)cc1	Pf growth 96h 13µM, Pf growth 48h 12µM
CCN(CC)S(=O)(=O)c1ccc(N2CCN(C)CC2)c(NC(=O)Nc2ccc(C)cc2)c1	Pf growth 96h inconclusive, Pf growth 48h 9.28µM
Cc1ccc(/C=N/NC(=O)c2cccc(NC(=O)c3ccccc3Cl)c2)o1	Pf growth 96h 1.17µM
COc1ccc(C(CCNCc2ccc(N(C)C)cc2)C(C)C)cc1 (stereo unspecified)	Pf growth 96h 7.4µM, Pf growth 48h 9.3µM
CC(=O)Nc1ccc(NC(=O)CCCc2ccccc2)cc1	none
Cc1ccc(NS(=O)(=O)c2ccc(C(=O)NCc3ccc(S(N)(=O)=O)cc3)cc2)cc1	none (no result: Pf growth 96h, Pf growth 48h, Sm TGR block)
O=C(Nc1cccc(-c2csc(Nc3cccc(C(F)(F)F)c3)n2)c1)c1ccccc1	Pf growth 96h inconclusive, Pf growth 48h 11.7µM
CC(C)(c1ccccc1)c1ccc(OCCCNCCO)cc1	Pf growth 96h 2.08µM (no result: Pf growth 48h)
COC(=O)c1c(C)oc2ccc(N(C(C)=O)S(=O)(=O)c3ccccc3)cc12	none
CCN(CC)c1ccc(N=Cc2c(C)[nH]c3ccccc23)cc1	Pf growth 96h 4.65µM, Pf growth 48h 1.85µM
CCn1c(C)cc(=S)c2ccccc21	Pf growth 48h inconclusive, Sm TGR block 4µM
CCC(CC)c1nn2c(=O)cc(COc3ccc(NC(=O)c4ccc(C)cc4)cc3)nc2s1	none (no result: SARS PLP yeast, Pf growth 96h, Pf growth 48h)
CCOC(=O)c1oc2ccc(S(=O)(=O)n3nc(-c4ccc(Br)cc4)cc3N)cc2c1C	none (no result: SARS PLP yeast, Pf growth 96h, Pf growth 48h)
Cc1nc2ccc(NC(=O)C3CCN(S(=O)(=O)c4cccs4)CC3)cc2s1	Pf growth 96h 9.3µM, Pf growth 48h inconclusive
CC(=O)c1cccc(NC(=S)NCCCCc2ccccc2)c1	Pf growth 96h 9.3µM
CCOc1ccc(OCC)c(NS(=O)(=O)c2c(C)[nH]c(=O)[nH]c2=O)c1	none (no result: SARS PLP yeast, Pf growth 96h, Pf growth 48h)
Cc1ccc(C)c(OCCCNC2CCCC2)c1C	Pf growth 96h inconclusive, Pf growth 48h 12µM
CCCCn1c(CCl)nc2cc(S(=O)(=O)N3CCOCC3)ccc21	none (no result: Pf growth 96h, Pf growth 48h, Sm TGR block)
CCCCCc1cc(=O)oc2c(C(CCN(CC)CC)c3cc(OC)c(OC)c(OC)c3)c(OC)cc(OC)c12 (stereo unspecified)	Pf growth 96h 3.7µM, Pf growth 48h 13µM

Screens (PubChem BioAssay)
